According to the supplement of paper PMC10849652:
The full data set covers some 8,800 targets. This sample favours those with a hit. About 0.5% of all pairs of compound and target were hits.

Assays:
Assay in all cases: log2 fold change, soluble protein after heating vs DMSO (PISA); higher = thermal stabilisation; K562 lysate, 10 uM; active = over 0.2 and 3.5 SD of the protein, either way, in both replicates (recomputed)
[1] = compound: C1=CC=C(C=C1)[C@H](COC2=CC3=C(C=C2)NC(=O)N3)NC(=O)C4=CC=CN(C4=O)CC5=CC(=C(C=C5)F)F
Method in brief: (§1)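 Quantification was by TMTpro 16plex LC-MS/MS with equalised channel sums, applied to the supernatant after 21,000xg for 90 min. Samples were crude K562 extract at 1 mg/mL protein in PBS pH 7.4 with 1 mM MgCl2, treated with 10 μM compound for 30 min, heated for 3 min across 48°C-58°C, pooled and brought to 0.5% NP-40 at 4°C. Values are log-two fold changes in thermal stability relative to solvent controls, from duplicates.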

[2] = compound: CC1=C(SC2=C1C(=N[C@H](C3=NN=C(N32)C)CC(=O)N)C4=CC=C(C=C4)Cl)C
Method in brief: as §1

[3] = compound: CC1=C2C(=CC=C1)N=C(N(C2=O)C3=CC=CC=C3C)CN4C=NC5=C(N=CN=C54)N
Method in brief: as §1

[4] = compound: Cc1sc2c(c1C)C(c1ccc(Cl)cc1)=N[C@@H](CC(=O)OC(C)(C)C)c1nnc(C)n1-2
Method in brief: as §1

[5] = compound: c1ccc([C@@H]2C[C@H]2NC2CCNCC2)cc1
Method in brief: as §1

Measured: log2 fold change

DUSP22 isoform 2 (UniProt Q9NRW4)
Sequence of UniProt Q9NRW4 (Q9NRW4 whole entry, looked up): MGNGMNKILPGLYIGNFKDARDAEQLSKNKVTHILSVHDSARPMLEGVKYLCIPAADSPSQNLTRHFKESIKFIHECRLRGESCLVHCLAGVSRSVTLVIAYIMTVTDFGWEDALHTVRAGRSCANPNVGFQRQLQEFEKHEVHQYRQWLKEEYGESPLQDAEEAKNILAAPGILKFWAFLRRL
inactive: [1] 0.05 | [2] -0.068 | [3] 0.038 | [4] 0.099 | [5] -0.028

FIGNL1 (UniProt Q6PIW4)
Sequence of UniProt Q6PIW4 (Q6PIW4 whole entry, looked up): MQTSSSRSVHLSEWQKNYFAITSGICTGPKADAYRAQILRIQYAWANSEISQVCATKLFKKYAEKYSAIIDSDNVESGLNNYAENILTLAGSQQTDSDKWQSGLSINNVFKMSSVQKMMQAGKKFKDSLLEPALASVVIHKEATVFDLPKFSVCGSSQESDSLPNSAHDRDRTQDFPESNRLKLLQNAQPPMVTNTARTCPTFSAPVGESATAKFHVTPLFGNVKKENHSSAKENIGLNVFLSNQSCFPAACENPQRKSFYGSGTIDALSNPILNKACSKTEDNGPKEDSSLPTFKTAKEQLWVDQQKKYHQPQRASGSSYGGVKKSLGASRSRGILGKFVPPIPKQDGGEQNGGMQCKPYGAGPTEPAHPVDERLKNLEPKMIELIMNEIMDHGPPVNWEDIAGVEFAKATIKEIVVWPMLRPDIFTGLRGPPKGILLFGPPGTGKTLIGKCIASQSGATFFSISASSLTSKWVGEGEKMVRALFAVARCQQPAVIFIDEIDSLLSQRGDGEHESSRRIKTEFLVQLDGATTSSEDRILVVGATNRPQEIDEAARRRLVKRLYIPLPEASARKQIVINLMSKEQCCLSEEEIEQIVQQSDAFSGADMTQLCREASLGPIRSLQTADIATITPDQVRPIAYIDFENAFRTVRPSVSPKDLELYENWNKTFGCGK
inactive: [1] -0.033 | [2] 0.01 | [3] 0.028 | [4] 0.051 | [5] 0.085

EMP3 (UniProt P54852)
Sequence of UniProt P54852 (P54852 whole entry, looked up): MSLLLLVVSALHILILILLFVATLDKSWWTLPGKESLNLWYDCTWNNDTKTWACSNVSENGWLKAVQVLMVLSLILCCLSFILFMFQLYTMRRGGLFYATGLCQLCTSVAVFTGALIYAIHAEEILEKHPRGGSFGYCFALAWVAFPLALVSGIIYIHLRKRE
inactive: [1] 0.026 | [2] -0.028 | [3] -0.038 | [4] -0.113 | [5] -0.345

FADS1, A0A0A0MR51
inactive: [1] 0.071 | [2] -0.019 | [3] -0.027 | [4] -0.035 | [5] 0.013

DYNC1I2 isoform 2 (UniProt Q13409)
Sequence of UniProt Q13409 (Q13409 whole entry, looked up): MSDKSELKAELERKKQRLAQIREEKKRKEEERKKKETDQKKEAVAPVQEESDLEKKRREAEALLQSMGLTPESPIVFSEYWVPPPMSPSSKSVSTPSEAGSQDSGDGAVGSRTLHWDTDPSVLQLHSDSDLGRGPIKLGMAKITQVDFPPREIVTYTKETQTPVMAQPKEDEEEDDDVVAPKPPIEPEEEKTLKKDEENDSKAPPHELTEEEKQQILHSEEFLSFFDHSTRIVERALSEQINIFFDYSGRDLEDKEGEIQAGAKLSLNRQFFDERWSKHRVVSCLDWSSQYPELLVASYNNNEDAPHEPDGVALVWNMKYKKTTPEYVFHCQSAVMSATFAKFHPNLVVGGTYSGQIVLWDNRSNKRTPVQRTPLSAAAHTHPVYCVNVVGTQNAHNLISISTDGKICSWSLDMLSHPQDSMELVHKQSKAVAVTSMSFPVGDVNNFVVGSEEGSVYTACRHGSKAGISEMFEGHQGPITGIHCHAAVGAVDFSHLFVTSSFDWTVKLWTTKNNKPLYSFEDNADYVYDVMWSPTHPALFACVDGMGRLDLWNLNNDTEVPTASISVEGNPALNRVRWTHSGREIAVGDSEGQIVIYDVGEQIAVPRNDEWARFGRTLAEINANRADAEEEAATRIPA
inactive: [1] -0.011 | [2] 0.253 | [3] -0.005 | [4] 0.082 | [5] 0.155

FBRSL1, A0A3B3IRR3
inactive: [1] 0.002 | [2] 0.005 | [3] -0.021 | [4] 0.02 | [5] -0.028

FTL (UniProt P02792)
Sequence of UniProt P02792 (P02792 whole entry, looked up): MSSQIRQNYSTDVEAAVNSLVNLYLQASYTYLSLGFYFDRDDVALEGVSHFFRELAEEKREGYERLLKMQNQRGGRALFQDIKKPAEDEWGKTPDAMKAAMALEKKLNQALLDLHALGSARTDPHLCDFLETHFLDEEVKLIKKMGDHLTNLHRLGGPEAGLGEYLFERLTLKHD
inactive: [1] -0.067 | [2] 0.127 | [3] -0.034 | [4] -0.03 | [5] -0.031

FAU (UniProt E9PR30)
inactive: [1] 0.001 | [2] 0.06 | [3] -0.008 | [4] 0.018 | [5] 0.135

DYRK1A (UniProt Q13627)
inactive: [1] -0.019 | [2] 0.003 | [3] -0.014 | [4] 0.019 | [5] 0.031
